The values below come from PubChem BioAssay (NCI).

Compounds without any hit were thinned out: in the full panel of roughly 83,000, 20% have a hit.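 Compound tested at a single concentration for 48 hours in 96-well plates; a percent growth value below 10 was scored as active.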 Unmarked numbers belong to inactive results. Active and inactive are the calls of the source.

Test systems include NCI-H23 lung; NCI-H226 lung; HOP-62 NSCLC; NCI-H460 lung; HOP-92 NSCLC; NCI-H522 lung; A549/ATCC NSCLC; 786-0 renal; COLO 205 colon; DU-145 prostate; K-562 leukemia; MALME-3M melanoma; MDA-MB-231 breast; RXF 393 renal; SF-268 CNS; SF-295 CNS; SF-539 CNS; UACC-257 melanoma; M14 melanoma; NCI-H322M lung.
Experiment in all cases: NCI-60 one-dose screen, 48 h (100 = growth as untreated, 0 = no growth, -100 = all killed)
Details in all cases: 10 µM unless noted

As to `COc1ccc(C(=O)Nc2ncc(Cc3ccc(Cl)cc3)s2)cc1`, the growth in the assay on NCI-H23 lung is 30.5%; with NCI-H226 lung, 41.7%; in the assay with HOP-62 NSCLC it was 21.2%; with NCI-H460 lung, 5.09% (active); with HOP-92 NSCLC it was 41.4%; in the assay with NCI-H522 lung it was -16.3% (active). Moreover, the growth is 17.7% in the assay with A549/ATCC NSCLC; 17.6% in the assay with 786-0 renal; -2.86% (active) with COLO 205 colon; 12.6% in the assay on DU-145 prostate; 7.71% (active) with K-562 leukemia; 57.2% in the assay with MALME-3M melanoma. Moreover, the growth in the assay on MDA-MB-231 breast is 31.3%; in the assay on RXF 393 renal, 3.43% (active); in the assay on SF-268 CNS it was 44.8%; in the assay with SF-295 CNS, 1.3% (active); in the assay on SF-539 CNS, -22.9% (active); with UACC-257 melanoma, 46.8%. The growth in the assay on M14 melanoma is -29.4% (active).
With `c1ccc(-c2ccc3c(c2)C2(CCNCC2)CN3)cc1`, the growth was 86.3% in the assay on NCI-H23 lung; 95.9% in the assay with NCI-H226 lung; 95.2% in the assay with HOP-62 NSCLC; 95.8% in the assay with NCI-H460 lung; 86.1% with HOP-92 NSCLC; 88.3% in the assay with NCI-H522 lung. Moreover, the growth with A549/ATCC NSCLC is 112%; with 786-0 renal, 95.1%; in the assay with COLO 205 colon, 103%; with DU-145 prostate it was 99%; with K-562 leukemia, 90%; in the assay on MALME-3M melanoma, 94.1%. For the same molecule, the growth in the assay with MDA-MB-231 breast was 85.1%; in the assay with RXF 393 renal, 112%; with SF-268 CNS, 87.4%; in the assay on SF-295 CNS, 98.6%; in the assay on SF-539 CNS, 97.8%; in the assay with UACC-257 melanoma, 119%. Besides, in the assay with M14 melanoma, the growth was 92.3%.
In the case of `COC(=O)/C=C1/SC(=Nc2ccc(F)cc2)N(CCc2c[nH]c3ccc(O)cc23)C1=O`, the growth with NCI-H23 lung is 62.2%; in the assay with NCI-H226 lung it was 62.5%; in the assay on HOP-62 NSCLC, 27.6%; in the assay on NCI-H460 lung, 25.3%; in the assay on HOP-92 NSCLC it was 40.2%; with NCI-H522 lung it was 23.6%. Moreover, the growth was 69.5% in the assay with A549/ATCC NSCLC; 40.6% in the assay with 786-0 renal; 78.2% in the assay on COLO 205 colon; 37.2% in the assay on DU-145 prostate; 37.7% in the assay with K-562 leukemia; 58.9% with MALME-3M melanoma. Besides, the growth is 59.3% in the assay on MDA-MB-231 breast; 32% with RXF 393 renal; 45.9% in the assay on SF-268 CNS; 61.5% in the assay on SF-295 CNS; 45.3% in the assay on SF-539 CNS; 39.4% in the assay on UACC-257 melanoma. Further, the growth in the assay on M14 melanoma is 40.1%.
In the case of `CCCn1c(=S)sc2c(NNC(C)=O)nc(C)nc21`, the growth with NCI-H23 lung is 99.3%; with NCI-H226 lung it was 97.1%; in the assay with NCI-H322M lung, 101%; in the assay with NCI-H460 lung, 101%; in the assay with HOP-92 NSCLC, 89.4%; in the assay with NCI-H522 lung, 90.9%. The growth is 89.1% with A549/ATCC NSCLC; 92.2% in the assay with 786-0 renal; 126% in the assay on COLO 205 colon; 134% in the assay with DU-145 prostate; 68.8% with K-562 leukemia; 101% in the assay on MALME-3M melanoma. The growth in the assay with MDA-MB-231 breast is 103%; with RXF 393 renal, 98.5%; in the assay with SF-268 CNS it was 111%; in the assay on SF-295 CNS, 121%; in the assay on SF-539 CNS, 90.6%; in the assay on UACC-257 melanoma, 91.7%. Further, in the assay with M14 melanoma, the growth is 108%.
Turning to `O=C(/C=C/c1ccco1)Nc1ncc(Cc2cc(Cl)ccc2Cl)s1`, the growth with NCI-H23 lung is 33.4%; with NCI-H226 lung, 39.4%; in the assay on NCI-H322M lung it was 43.7%; in the assay on NCI-H460 lung, 3.88% (active); with HOP-92 NSCLC, 72.4%; in the assay with NCI-H522 lung it was -4.32% (active). The growth in the assay on A549/ATCC NSCLC was 19.8%; with 786-0 renal it was 31.4%; in the assay on COLO 205 colon, -14.2% (active); in the assay with DU-145 prostate, 13.9%; in the assay on K-562 leukemia, 7.9% (active); with MALME-3M melanoma it was 49%. Also, the growth was 47.4% with MDA-MB-231 breast; -2.79% (active) with RXF 393 renal; 44% in the assay on SF-268 CNS; 9.56% (active) in the assay with SF-295 CNS; -18.8% (active) in the assay on SF-539 CNS; 38.8% with UACC-257 melanoma. Besides, the growth in the assay with M14 melanoma was 6.81% (active).
For the molecule `CCCOC(=O)Nc1nc2ccc(SCC)cc2s1`, the growth was 91.9% in the assay on NCI-H23 lung; 92.9% with NCI-H226 lung; 81.4% in the assay on HOP-62 NSCLC; 79.6% with NCI-H460 lung; 96.1% in the assay on HOP-92 NSCLC; 65.6% in the assay with NCI-H522 lung. Further, the growth with A549/ATCC NSCLC is 80.5%; in the assay on 786-0 renal it was 93.9%; with COLO 205 colon, 72.2%; with DU-145 prostate, 94.6%; in the assay on K-562 leukemia, 26.2%; in the assay on MALME-3M melanoma, 77.9%. Besides, the growth with MDA-MB-231 breast is 82.9%; with RXF 393 renal, 95.8%; in the assay with SF-268 CNS, 92.8%; in the assay on SF-295 CNS, 80.8%; in the assay with SF-539 CNS it was 80.9%; in the assay on UACC-257 melanoma, 96.4%. Moreover, the growth in the assay on M14 melanoma was 46.5%.
Turning to `Cc1c2ccccc2nc2cc3c(cc12)[C@H]1CC[C@]2(C)C(=O)CC[C@H]2[C@@H]1CC3`, the growth with NCI-H23 lung was 98.5%; in the assay on NCI-H226 lung it was 91.8%; in the assay on HOP-62 NSCLC, 105%; with NCI-H460 lung, 97.3%; in the assay with HOP-92 NSCLC, 86.9%; with A549/ATCC NSCLC it was 86.5%. Also, the growth in the assay with 786-0 renal was 98%; in the assay on COLO 205 colon, 109%; in the assay on DU-145 prostate, 106%; in the assay with K-562 leukemia, 90.2%; in the assay with MALME-3M melanoma it was 108%; with MDA-MB-231 breast it was 91.6%. The growth in the assay on RXF 393 renal is 101%; in the assay with SF-268 CNS it was 89.5%; in the assay with SF-295 CNS it was 99.9%; in the assay on SF-539 CNS it was 96.5%; with UACC-257 melanoma, 98.3%; with M14 melanoma, 102%.
With `COc1ccc(-c2nc3c(c(-c4ccc(Cl)cc4)nn3-c3ccccc3)c(-c3ccccc3)c2C#N)cc1`, the growth with NCI-H23 lung was 103%; with NCI-H226 lung it was 97.4%; in the assay with HOP-62 NSCLC it was 111%; in the assay with NCI-H460 lung, 104%; in the assay on HOP-92 NSCLC it was 120%; in the assay on NCI-H522 lung it was 96.3%. For the same molecule, the growth in the assay on A549/ATCC NSCLC was 95.9%; with 786-0 renal, 108%; with COLO 205 colon it was 118%; in the assay with DU-145 prostate, 104%; in the assay with K-562 leukemia it was 100%; with MALME-3M melanoma it was 103%. The growth is 111% in the assay with MDA-MB-231 breast; 134% with RXF 393 renal; 106% in the assay on SF-268 CNS; 102% in the assay on SF-295 CNS; 103% in the assay on SF-539 CNS; 95.9% with UACC-257 melanoma. The growth in the assay with M14 melanoma is 92.3%.
